According to PubChem BioAssay (NCI):
Compounds without any hit were thinned out: in the full panel of roughly 83,000, 20% have a hit.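 The endpoint reported here, percent growth, reads 100 for growth as untreated, 0 for no net growth and -100 for all cells dead.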 The source made the active and inactive calls. The calls were made as follows: active = growth percent below 10; inactive = the rest.

How the values were obtained:
Assay in all cases: NCI-60 one-dose screen, 48 h (100 = growth as untreated, 0 = no growth, -100 = all killed)
Conditions in all cases: 10 µM unless noted
SK-MEL-2 melanoma = system: SK-MEL-2 melanoma
EKVX NSCLC = system: EKVX NSCLC
SN12C renal = system: SN12C renal
UO-31 renal = system: UO-31 renal
TK-10 renal = system: TK-10 renal
ACHN renal = system: ACHN renal
CAKI-1 renal = system: CAKI-1 renal
A498 renal = system: A498 renal
CCRF-CEM leukemia = system: CCRF-CEM leukemia
MOLT-4 leukemia = system: MOLT-4 leukemia

SMILES | growth (SK-MEL-2 melanoma) | growth (EKVX NSCLC) | growth (SN12C renal) | growth (UO-31 renal) | growth (TK-10 renal) | growth (ACHN renal) | growth (CAKI-1 renal) | growth (A498 renal) | growth (CCRF-CEM leukemia) | growth (MOLT-4 leukemia)
Cc1ccc(Cl)cc1NC(=O)c1sc2nc3c(cc2c1N)C(=O)CCC3 | 64.5% (inactive) | 75.3% (inactive) | 80.6% (inactive) | 83.4% (inactive) | 96.6% (inactive) | 55.9% (inactive) | 41.4% (inactive) | 51.2% (inactive) | 49.2% (inactive) | 84.9% (inactive)
N#Cc1ccc(O)c(C2=NCC(Cc3ccccc3)O2)c1 (stereo not given) | 38.8% (inactive) | 45% (inactive) | 51.9% (inactive) | 22% (inactive) | 51.4% (inactive) | 38.6% (inactive) | 12.9% (inactive) | 84.9% (inactive) | 33.6% (inactive) | 46.6% (inactive)
COc1ccc2c(c1)CCc1[nH]nc(-c3cc(OC)c(OC)c(OC)c3)c1-2 | 31.1% (inactive) | 33.7% (inactive) | 31.9% (inactive) | 13.8% (inactive) | 50.1% (inactive) | 25.4% (inactive) | 26% (inactive) | -9.65% (active) | 0.932% (active) | 9.32% (active)
O=C(Cn1nnc2ccccc21)N/N=C/c1c[nH]c2ccccc12 | 38.4% (inactive) | 62.4% (inactive) | 45.9% (inactive) | 52.4% (inactive) | 64.7% (inactive) | 64.1% (inactive) | 45.7% (inactive) | 60.4% (inactive) | 47.7% (inactive) | 29.9% (inactive)
CCOC(=O)c1nn(CC(O)c2ccccc2)c(NC(=O)Nc2cccc(F)c2)c1C (stereo not given) | 95% (inactive) | 101% (inactive) | 87.5% (inactive) | 90.1% (inactive) | 105% (inactive) | 107% (inactive) | 101% (inactive) | 76.7% (inactive) | 96.7% (inactive) | 99.2% (inactive)
CN1CCN(CCOc2ccc(-c3cnc4c(-c5ccc(F)cc5)cnn4c3)cc2)CC1 | 81.8% (inactive) | 76.3% (inactive) | 61.6% (inactive) | 32.3% (inactive) | 75.1% (inactive) | 46.6% (inactive) | 45.5% (inactive) | 74.9% (inactive) | 17.6% (inactive) | 8.99% (active)
Cn1cc(-c2ccc(-c3cn(C)c4ccc(Cl)cc34)[nH]2)c2cc(Cl)ccc21 | -18.9% (active) | -89.2% (active) | 7.64% (active) | -93.1% (active) | -28.7% (active) | -100% (active) | 4.42% (active) | 48.6% (inactive) | -12.9% (active) | 19.1% (inactive)
C=C(C)[C@@H]1CC[C@]2(C)[C@H](CC=C3[C@@H]4CC(C)(C)CC[C@]4(CO)CC[C@]32C)[C@@]1(C)CCCN | -35.7% (active) | 97.4% (inactive) | -59.7% (active) | 47.7% (inactive) | -45.8% (active) | -40.8% (active) | 40.3% (inactive) | 80.5% (inactive) | -18.4% (active) | -35.9% (active)
C=Cc1cnc(Nc2ccc(OC)cc2)nc1NCCCNC(=O)C1CCC1 | 87% (inactive) | 56.8% (inactive) | 20.6% (inactive) | 10.2% (inactive) | 26% (inactive) | 41.5% (inactive) | 14.4% (inactive) | 47.3% (inactive) | 28% (inactive) | 24% (inactive)
Cc1ccc2c(-n3nc(C#N)c(C#N)c3N)cc(=O)[nH]c2c1 | 101% (inactive) | 67.9% (inactive) | 76.4% (inactive) | 45.2% (inactive) | 108% (inactive) | 83.1% (inactive) | 82.6% (inactive) | 105% (inactive) | 88.6% (inactive) | 99.3% (inactive)
CCOC(=O)c1cc(C(=O)c2cc(OC)c(OC)c(OC)c2)n2ccccc12 | 40.4% (inactive) | 42% (inactive) | 54% (inactive) | 50.6% (inactive) | 49.3% (inactive) | 58.4% (inactive) | 38.9% (inactive) | -1.31% (active) | 17% (inactive) | 24.3% (inactive)
O=C(Nc1ccc(Cl)cc1)Oc1c(Cl)c(Cl)c(Cl)c(Cl)c1Cl | 95.7% (inactive) | 80.6% (inactive) | 97.6% (inactive) | 78.5% (inactive) | 115% (inactive) | 87.9% (inactive) | 86.1% (inactive) | 74.6% (inactive) | 92.1% (inactive) | 95.6% (inactive)
C=CC(=O)Nc1ccc(Oc2nccc(Nc3nnc(-c4ccc(C)cc4)s3)n2)cc1 | 79.4% (inactive) | 103% (inactive) | 84% (inactive) | 55.7% (inactive) | 135% (inactive) | 68.5% (inactive) | 41.1% (inactive) | 83.3% (inactive) | 50.5% (inactive) | 68.6% (inactive)
COc1ccc(C(=O)/C=C/c2ccc(Cl)cc2)cc1S(=O)(=O)Nc1c(N)nc(SC)[nH]c1=O | 95.8% (inactive) | 85.2% (inactive) | 16.8% (inactive) | 51.6% (inactive) | 79.6% (inactive) | 82.1% (inactive) | 68.5% (inactive) | 80.9% (inactive) | 9.03% (active) | 59.8% (inactive)
OCCNCCNC(Cc1ccc(Cl)cc1)c1ccccc1 (stereo not given) | 86.6% (inactive) | 88.5% (inactive) | 92% (inactive) | 64.5% (inactive) | 80.8% (inactive) | 95.9% (inactive) | 84.3% (inactive) | 90.1% (inactive) | 85.4% (inactive) | 86.4% (inactive)
Cc1ccc(-c2nc(-c3cn(C)c4ncccc34)cs2)cc1 | -14.6% [100 µM] (active) | -13.5% [100 µM] (active) | -13.1% [100 µM] (active) | 14.8% [100 µM] (inactive) | -60% [100 µM] (active) | 6.72% [100 µM] (active) | -22.9% [100 µM] (active) | -3.41% [100 µM] (active) | -4.89% [100 µM] (active) | 17.3% [100 µM] (inactive)
